According to PubChem BioAssay (Tox21):
Where “and” joins values, the source holds several entries; their conditions need not be identical. Identical values can stand only once. Records with an inconclusive call do not appear. Entries that show only a call come without a potency. Where a structure was tested more than once in an assay, its records may differ in their call. Calls of active or inactive are those of the source. The call rests on the fitted dose curve; in most records, active means well fitted cell-killing curve with a large enough effect in the repeat runs; inconclusive means weak or mixed curves, or effect the other way; inactive means flat fitted curve, though single readings scatter.
Potency means the concentration at half of the fitted maximal effect.

Assay: Caspase-3/7 induction in HepG2 cells by small molecules, qHTS cell viability counter screen (AID 1346981); further: nearly all actives have a fitted effect of over 30% in size
Details: CellTiter-Fluor fluorescence, 17 h; series mostly up to 92.4 µM; activity change, negative = cytotoxicity: at the top concentration
Source text: U.S. Tox21 Program National Center for Advancing Translational Sciences [NCATS] NIH Chemical Genomics Center [NCGC] U.S. Environmental Protection Agency [EPA] National Institutes of Environmental Health Sciences [NIEHS] National Toxicology Program [NTP] U.S. Food and Drug Administration [FDA] Tox21 Assay Overview: Apoptosis is a process of programmed cell death and plays a central role in the development of multicellular organisms. It is a highly regulated process and induces cell death by activating caspases, which are the members of cysteine aspartic acid-specific protease (caspase) family. Caspases involved in apoptosis are classified by their mechanism of action as initiator caspases (caspase-2, -8, -9 and -10) and executioner caspases (caspase-3, -6, and -7). Inhibition of apoptosis results in number of cancers, autoimmune diseases, inflammatory diseases and viral infection. To identify small molecule compounds that induce apoptosis, a homogeneous, luminescent Caspase-Glo 3/7 assay was used. Wild type HepG2 cells were used to screen Tox21 libraries for identifying caspase-3/7 activity inducers. Also cytotoxicity of the compounds was tested in parallel by measuring the cell viability using CellTiter-Fluor assay system in the same wells.
Tox21 Assay Protocol Summary: HepG2 cells were dispensed at 2,000 per well in 5uL of culture medium into white solid bottom 1536-well plates (Corning Life Sciences, Corning, NY) using a Multidrop Combi (Thermo Scientific, Waltham, MA) dispenser. The assay plates were incubated at 37 C and 5% CO2 for 5hr, and then 23nL of compounds dissolved in DMSO and positive control were transferred using a Pintool station ([…], San Diego, CA). The assay plates were incubated at 37C and 5% CO2 for 17hr. For cytotoxicity read, after 16hr incubation at 37C, 1uL CellTiter-Fluor reagent (Promega Corporation, Madison, WI) was added to each well of the assay plates using Flying Reagent Dispenser (FRD, Aurora Discovery, San Diego, CA). After 1hr incubation at 37C and 5% CO2, the fluorescence signal was quantified using a ViewLux plate reader (PerkinElmer, Shelton, CT).
With `Cc1cccc(Nc2ccccc2C(=O)O)c1C` the Potency was “inactive”.
With `CCCN1C=CN(C)C1` the Potency was “inactive”.
For `C=C[C@@]1(C)CC(=O)[C@]2(O)[C@@]3(C)[C@@H](O)CCC(C)(C)[C@@H]3[C@H](O)[C@H](OC(C)=O)[C@@]2(C)O1`, the Potency was “inactive”.
For `CC(=O)Oc1c(C)c(C)c2c(c1C)CC[C@@](C)(CCC[C@H](C)CCC[C@H](C)CCCC(C)C)O2`, the Potency was “inactive”.
With `CC1=CC(C)(C)Nc2ccccc21` the Potency was “inactive”.
For `C1COCCN1`, the Potency was “inactive”.
For `Cc1ccc2c(c1)C(=O)OC2=O`, the Potency was “inactive”.
With `CC(C)(C)c1cccc(C(C)(C)C)c1O` the “activity change, negative = cytotoxicity” value was 1.69% (inactive).
In the case of `CC/C(=C(/CC)c1ccc(O)cc1)c1ccc(O)cc1`, the “activity change, negative = cytotoxicity” value is reported as -8.28% [at 42.5 µM] (inactive).
In the case of `CCCCCCCCCCCCO`, the Potency is reported as “inactive”.
With `CCCCCCC(C)O` (stereo not given) the Potency was “inactive”.
For `CCCCCCCCCCC(CO)CCCCCCCC` (stereo not given), the Potency was “inactive”.
For `CC(=O)O[C@]1(C(C)=O)CC[C@H]2[C@@H]3C=C(Cl)C4=CC(=O)CC[C@]4(C)[C@H]3CC[C@@]21C`, the Potency was 61 µM (active) and inactive.
For `C=CCOC(=O)C(=C)C`, the Potency was “inactive”.
With `FC(F)(F)C(Cl)Br` (stereo not given) the Potency was “inactive”.
For `C=CCNCC=C`, the Potency was “inactive”.
In the case of `C=C[Si](OCCOC)(OCCOC)OCCOC`, the Potency is reported as “inactive”.
For `CC(=O)Nc1ccc2c(c1)Cc1cc(NC(C)=O)ccc1-2`, the Potency was “inactive”.
In the case of `CCCCCC=O`, the Potency is reported as “inactive”.
For `O=C1CCc2ccccc2O1`, the Potency was “inactive”.
For `O=[Se](O)O`, the Potency was 24.4 µM (active) and the activity change, negative = cytotoxicity was 2.81% [at 19 µM] (inactive).
With `CCO[Si](CCCNC(N)=O)(OCC)OCC` the Potency was “inactive”.
In the case of `O=Cc1ccccc1C=O`, the Potency is reported as 30.6 µM (active) and inactive.
For `Nc1ccc(O)c(N)c1`, the Potency was 54.1 µM (active) and 48.6 µM (active).
In the case of `C=CCCCCCCCCCC`, the Potency is reported as “inactive”.
For `NC[C@H](O)c1ccc(O)c(O)c1`, the Potency was “inactive”.
In the case of `c1ccc2cc3ccccc3cc2c1`, the Potency is reported as “inactive”.
With `Cc1ccc(/C(=C\CN2CCCC2)c2ccccn2)cc1` the “activity change, negative = cytotoxicity” value was -5.43% [at 42.5 µM] (inactive).
In the case of `CN1CCOCC1`, the Potency is reported as “inactive”.
For `Brc1nc2ccccc2s1`, the Potency was “inactive”.
For `CN(C)/N=N/c1nc[nH]c1C(N)=O`, the Potency was “inactive”.
In the case of `O=C(O)CCCCCCCCCCCC(=O)O`, the Potency is reported as “inactive”.
With `OC[C@@H](O)[C@@H](O[C@@H]1O[C@H](CO)[C@H](O)[C@H](O)[C@H]1O)[C@H](O)[C@@H](O)CO` the Potency was “inactive”.
In the case of `Cc1ccc(C)c(O)c1`, the Potency is reported as “inactive”.
With `CCC(Cc1c(I)cc(I)c(N)c1I)C(=O)O` (stereo not given) the Potency was “inactive”.
In the case of `NCCN`, the Potency is reported as “inactive”.
In the case of `Cc1ccc([N+](=O)[O-])c(C)c1`, the “activity change, negative = cytotoxicity” value is reported as -0.323% (inactive).
With `CC(=O)O[C@]1(C(C)=O)CC[C@H]2[C@@H]3C=C(C)C4=CC(=O)CC[C@]4(C)[C@H]3CC[C@@]21C` the “activity change, negative = cytotoxicity” value was -0.621% [at 42.5 µM] (inactive).
In the case of `CCC/C=C/C=O`, the Potency is reported as “inactive”.
